Consider 20 compounds from PubChem BioAssay (NCI).

Compounds without any hit were thinned out: in the full panel of roughly 79,000, 15% have a hit. A number with no mark means an inactive call. Calls of active or inactive are those of the source. Cut-off read from the data, not from the text of the source: active = growth inhibition above about 70%; inactive = the rest.

Experiment [1] in a line: NCI Yeast Anticancer Drug Screen. Data for the rad50 strain (AID 155).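 Note: 0% = growth of vehicle-only cultures of the same strain.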 The note with it: S. cerevisiae rad50 strain growth inhibition; at 50.0 µM; active compounds read high. The gist of the method: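 Readout: growth inhibition relative to vehicle-treated cultures. Compound exposure was carried out in a genetically defined yeast strain deficient in DNA damage repair.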
Experiment [2] in a line: NCI Yeast Anticancer Drug Screen. Data for the mec2-1 strain (AID 157). The note with it: S. cerevisiae mec2-1 strain, at 50.0 µM, active compounds read high. In short, it runs like this:
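Vehicle-treated cultures served as reference for growth inhibition of compound-exposed mec2-1 yeast.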

Experiment [3] in a line: NCI Yeast Anticancer Drug Screen. Data for the sgs1 mgt1 strain (AID 161).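 Note: 0% = growth of cultures given vehicle only.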 The note with it: S. cerevisiae sgs1 mgt1 strain, at 50.0 µM, active compounds read high. The gist of the method: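 Read-out: growth inhibition vs vehicle controls. Cells: mutant yeast strain deficient in DNA damage repair.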
Experiment [4] is described as follows: NCI Yeast Anticancer Drug Screen. Data for the cln2 rad14 strain (AID 165).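 Note: 0% = growth equal to vehicle treated cultures.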 The conditions noted are these: S. cerevisiae cln2 rad14 strain, at 50.0 µM, active compounds read high. The gist of the method: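 Each compound was tested on cln2 rad14 yeast. Inhibition of growth was calculated against vehicle-exposed controls.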
Experiment [5] in a line: NCI Yeast Anticancer Drug Screen. Data for the bub3 strain (AID 167). The note with it: S. cerevisiae bub3 mutant strain, at 50.0 µM, active compounds read high. The gist of the method:
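Readout: yeast growth inhibition, expressed relative to vehicle-only wells. The test organism is a mutant strain from a panel with lesions in DNA repair or checkpoint genes.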

Experiment [6] is described as follows: NCI Yeast Anticancer Drug Screen. Data for the mlh1 rad18 strain (AID 175). The conditions noted are these: S. cerevisiae mlh1 rad18 strain growth inhibition; at 50.0 µM; active compounds read high. The gist of the method:
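Vehicle-treated cultures served as the reference for growth inhibition in a yeast strain carrying DNA damage repair alterations exposed to each compound.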

In the case of `O=[N+]([O-])c1ccc(-c2nnc(C34CC5CC(CC(C5)C3)C4)o2)cc1`, the growth inhibition in experiment [1] is -26.7%; in experiment [2], -1.2%; in experiment [3], -13.4%; in experiment [4] it was -5.9%; in experiment [5] it was -11.2%; in experiment [6] it was -30.1%.
As for `CCCC[P+](C)(CC[P+](C)(c1ccccc1)c1ccccc1)c1ccccc1` (stereo not given), the growth inhibition in experiment [1] is 36.3%; in experiment [2], 80.8% (active); in experiment [3] it was 69%; in experiment [4] it was 96.5% (active); in experiment [5] it was 98.1% (active); in experiment [6], 37.3%.
Regarding `Nc1ncnc2c1N=C(c1ccccc1)CC(c1ccccc1)N2` (stereo not given), the growth inhibition is -8.75% in experiment [1]; -5.15% in experiment [2]; -4.15% in experiment [3]; 3.15% in experiment [4]; -35.4% in experiment [5]; 2.6% in experiment [6].
For `COc1cc(/C=C\c2ccc(SC)cc2)cc(OC)c1OC`, the growth inhibition was 26.4% in experiment [1]; 20.6% in experiment [2]; 28.9% in experiment [3]; 15.3% in experiment [4]; 16.8% in experiment [5]; -57.9% in experiment [6].
Regarding `O=C(O)C(Br)C(Br)C(=O)Nc1cccc(Cl)c1` (stereo not given), the growth inhibition in experiment [1] is 0.5%; in experiment [2] it was -47.2%; in experiment [3], 21.2%; in experiment [4] it was -27.8%; in experiment [5] it was 5.75%; in experiment [6] it was 20.2%.
As to `CCc1ccccc1NC(=O)/C(CC(=O)c1c(C)n([O-])c2ccccc2[n+]1=O)=N\NS(=O)(=O)c1ccc(C)cc1`, the growth inhibition in experiment [1] was -18.8%; in experiment [2], -8.25%; in experiment [3], -12.3%; in experiment [4], 12.7%; in experiment [5], 7.25%; in experiment [6] it was 2.5%.
Take `CC(=O)OCC1OC(N2C(c3ccccc3)=CC(c3cccs3)C(C#N)=C2S)C(OC(C)=O)C(OC(C)=O)C1OC(C)=O` (stereo not given): the growth inhibition in experiment [1] is 27.4%; in experiment [2], 28.9%; in experiment [3] it was 40.6%; in experiment [4], 18%; in experiment [5] it was 46.2%; in experiment [6], 23.3%.
On to `Cc1cc(N/N=C/c2ccnc3ccccc23)c2cc3c(cc2n1)OCO3`, for which the growth inhibition in experiment [1] was 43.4%; in experiment [2] it was 18%; in experiment [3], 23.4%; in experiment [4], 27%; in experiment [5], 31.7%; in experiment [6], 20.9%.
Consider `CCc1cccc(C(=O)O)c1N`, for which the growth inhibition in experiment [1] was 26.4%; in experiment [2], 5.75%; in experiment [3], 15.7%; in experiment [4], 3.65%; in experiment [5], -3.75%; in experiment [6], 0.9%.
In the case of `CC/C=N/NC(=O)OCC`, the growth inhibition was -9.8% in experiment [1]; -4.85% in experiment [2]; -13.9% in experiment [3]; 1.1% in experiment [4]; -3.3% in experiment [5]; -6.85% in experiment [6].
`CCOC(=O)Nc1nn(-c2ccc3ccccc3n2)c(=O)[nH]1`: the growth inhibition was 15.7% in experiment [1]; 1.65% in experiment [2]; 10.7% in experiment [3]; 11.9% in experiment [4]; 7.75% in experiment [5]; 13.7% in experiment [6].
Regarding `CC1=CC(=O)CC(C(C)C)C1` (stereo not given), the growth inhibition in experiment [1] was 15.5%; in experiment [2] it was -7.5%; in experiment [3], 22.8%; in experiment [4], -5.95%; in experiment [5] it was 1.95%; in experiment [6], 5.2%.
For the compound `CCCCC1(CCS)C(=O)NC(=Nc2ccccc2)NC1=O` (stereo not given), the growth inhibition was -0.95% in experiment [1]; -3.95% in experiment [2]; 11.8% in experiment [3]; -37.3% in experiment [4]; 22.7% in experiment [5]; -11.8% in experiment [6].
For the compound `O=C(O)C1C2C=CC(O2)C1C(=O)NCc1ccncc1` (stereo not given), the growth inhibition in experiment [1] is -10%; in experiment [2] it was 14.7%; in experiment [3], -7.8%; in experiment [4], -30.1%; in experiment [5] it was -32.5%; in experiment [6], 3.35%.
In the case of `CSc1nc(SC)c2nc(SC)n(-c3ccccc3)c2n1`, the growth inhibition is -2.7% in experiment [1]; -16.1% in experiment [2]; 7.85% in experiment [3]; -10.3% in experiment [4]; 3.85% in experiment [5]; -2.75% in experiment [6].
Regarding `CN1C(=O)C(=O)N(C)C(=O)C1=O`, the growth inhibition in experiment [1] was 8.75%; in experiment [2], 11.2%; in experiment [3], 10.7%; in experiment [4] it was 7.1%; in experiment [5], 12.8%; in experiment [6], 9.6%.
On to `Cc1ccc(C)o1`, for which the growth inhibition is -5.3% in experiment [1]; 5.5% in experiment [2]; -8.65% in experiment [3]; -12.2% in experiment [4]; -1.1% in experiment [5]; 2.6% in experiment [6].
For `COC(=O)C1C(O)C(C(=O)OC)C(C)N(C)C1C` (stereo not given), the growth inhibition in experiment [1] is 7.35%; in experiment [2], -14.4%; in experiment [3], -41.5%; in experiment [4] it was -26.1%; in experiment [5] it was -18.2%; in experiment [6] it was -4.45%.
Take `CC(=O)OC1CCC2(C)C(=CCC3C2CCC2(C)C3CC(Br)C2(O)C(C)=O)C1` (stereo not given): the growth inhibition was 41.9% in experiment [1]; 24.1% in experiment [2]; 15% in experiment [3]; 17.7% in experiment [4]; 4.1% in experiment [5]; 30.4% in experiment [6].
With `Clc1ccc2nc(/C=C/c3ccccc3)ccc2c1`, the growth inhibition in experiment [1] is -10.7%; in experiment [2] it was -4.2%; in experiment [3], -9.4%; in experiment [4], 3.35%; in experiment [5], 6.9%; in experiment [6] it was -15.7%.
